Screening results deposited in PubChem by National Center for Advancing Translational Sciences (NCATS).
Hits are enriched below; roughly 10% of the tested compounds scored in any of these assays.
CtBP-E1A blk = blocks the CtBP interaction with E1A; 340,000 compounds, 0.49% hits; activity change, % (concentration not given with the values); AlphaScreen GST-E1A/His-CtBP binding, 1536-well; stronger effect = lower value; in the data active means activity change below about -65%; inconclusive means mostly about -30% to -63%; further: on the % scale 0 is the no-effect control and ±100 the full control effect
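In 5 uL wells, 23 nL compound meets equimolar GST-E1A and His-CtBP (5X stock 125 nM each) for 2 h, 37 °C. Beads (5X, 50 ug/mL) then 1 h, 37 °C, dark.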
G9a inh = G9a (human) methyltransferase inhibition; G9a H3K9 monomethylation, AlphaScreen, 2 h; Potency, µM (highest dose often 102 µM), for the others: at the top dose activity, negative = inhibition, most hits filed as inhibitors; 350,000 compounds, 8.8% hits; Q96KQ7; further: potency means the concentration at half of the fitted maximal effect; on the % scale 0 is the no-effect control and ±100 the full control effect; nearly all actives have a fitted effect of over 75% in size
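Using a bead-based AlphaScreen, monomethylated H3K9 product from 2 h room-temperature reactions (G9a 20 nM, peptide 500 nM, SAM 20 uM) was detected with 0.5 ug/mL rabbit anti-H3K9me1 antibody.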
BAZ2B block = BAZ2B (human) inhibition; AlphaScreen BAZ2B-H3K14Ac peptide displacement; Potency, µM (top dose mostly 114 µM), for inactives: at the highest dose activity change, negative = inhibition, actives largely listed as inhibitors; 360,000 compounds, 4.4% hits; further: potency means the concentration at half of the fitted maximal effect; on the % scale 0 is the no-effect control and ±100 the full control effect; nearly all actives have a fitted effect of over 60% in size
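Compounds, titrated to a top concentration of 110 uM, were incubated 30 min at room temperature with preformed BAZ2B/acetyl-K14 H3 peptide complex (50 nM each). Proximity signal was measured by AlphaScreen after 20 min with beads.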
JMJD2A Tudor inh = inhibitors of human JMJD2A Tudor domain; O75164; AlphaScreen JMJD2A-Tudor / H3K4me3 peptide binding; Potency, µM (titrated, usually from 114 µM), for inactives: at the top dose activity change, negative = inhibition, most hits filed as inhibitors; 390,000 compounds, 4.4% hits; AID 504339; further: potency means the concentration at half of the fitted maximal effect; on the % scale 0 is the no-effect control and ±100 the full control effect; nearly all actives have a fitted effect of over 50% in size
Six1-Eya2 inh = Six1/Eya2 interaction inhibition. Q15475+O00167. AlphaScreen GST-Six1/His-Eya2 binding, biochemical; stronger effect = lower value. activity change, % (test concentration not listed). 360,000 compounds, 0.56% hits; in the data active means activity change below about -65%; inconclusive means mostly about -30% to -63%; further: on the % scale 0 is the no-effect control and ±100 the full control effect
Target sequence (O00167 whole entry, looked up): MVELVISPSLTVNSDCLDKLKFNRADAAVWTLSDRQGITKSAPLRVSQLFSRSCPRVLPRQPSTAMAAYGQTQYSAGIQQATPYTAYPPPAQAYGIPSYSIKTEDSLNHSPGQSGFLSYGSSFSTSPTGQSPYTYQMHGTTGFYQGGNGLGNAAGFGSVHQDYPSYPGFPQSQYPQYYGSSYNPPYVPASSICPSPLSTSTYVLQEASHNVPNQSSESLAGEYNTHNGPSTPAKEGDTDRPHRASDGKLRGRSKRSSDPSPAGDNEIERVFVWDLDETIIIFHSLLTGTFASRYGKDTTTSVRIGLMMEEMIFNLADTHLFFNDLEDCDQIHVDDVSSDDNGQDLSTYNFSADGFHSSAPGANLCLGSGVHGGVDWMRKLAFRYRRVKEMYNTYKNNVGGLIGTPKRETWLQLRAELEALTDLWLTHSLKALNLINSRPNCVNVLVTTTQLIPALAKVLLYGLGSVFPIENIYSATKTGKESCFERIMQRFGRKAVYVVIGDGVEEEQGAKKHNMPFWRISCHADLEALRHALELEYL
Target sequence (Q15475 whole entry, looked up): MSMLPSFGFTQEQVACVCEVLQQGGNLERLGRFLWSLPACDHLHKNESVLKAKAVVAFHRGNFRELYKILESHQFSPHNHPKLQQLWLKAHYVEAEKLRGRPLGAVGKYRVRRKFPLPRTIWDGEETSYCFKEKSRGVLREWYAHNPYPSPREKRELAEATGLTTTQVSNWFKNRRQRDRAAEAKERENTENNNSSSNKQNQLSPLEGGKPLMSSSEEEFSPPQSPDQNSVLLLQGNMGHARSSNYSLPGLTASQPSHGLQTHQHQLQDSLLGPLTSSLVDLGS
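AlphaScreen with GST-Six1 and His-Eya2 (5X mix: 250 nM and 500 nM), glutathione donor and nickel acceptor beads; buffer 50 mM Tris pH 8.0, 300 mM NaCl, 1 mM TCEP; 1 h at 37 C in the dark.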
HP1b chromo inh = inhibitors of HP1-beta chromodomain binding to methylated histone tails. P83916. AlphaScreen HP1-beta / biotin-H3K9me3 peptide binding. Potency, µM (highest dose often 114 µM), for the others: top-dose activity change, negative = inhibition, usual class: inhibitors. 390,000 compounds, 0.56% hits. AID 540317; further: potency means the concentration at half of the fitted maximal effect; nearly all actives have a fitted effect of over 70% in size
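Compound inhibition of the preformed complex between 50 nM HP1-beta and 50 nM biotinylated H3K9me3 peptide was read by AlphaScreen. Buffer was PBS pH 7.4 with 0.01% Tween-20. Incubations ran 30 min at room temperature, with 10 ug/mL donor/acceptor beads.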
* hit, by the source's call; ? = inconclusive; / = not tested or not shown; [ ] = remark or other dose. Unless noted, the call rests on the fitted dose curve; in most records, active means well fitted inhibition curve with a large enough effect; inconclusive means small, poorly fitted or top-dose-only effect; inactive means no such curve, though single readings can be large or run the other way.

SMILES	CtBP-E1A blk	G9a inh	BAZ2B block	JMJD2A Tudor inh	Six1-Eya2 inh	HP1b chromo inh
Cn1nnnc1SCC1=C(C(=O)O)N2C(=O)[C@@H](NC(=O)[C@H](O)c3ccccc3)[C@H]2SC1	-22	13µM*	50µM*	22µM*	1	?
O=C(NNC(=S)NC(=O)c1cccs1)c1ccc(O)cc1	-17	40µM*	0%	-22%	-5	50%
Cc1ccc(CNc2oc(-c3cccs3)nc2C#N)cc1	-9	50µM*	?	-35%	-6	?
O=C(CN1CCN(S(=O)(=O)c2ccc(Cl)cc2)CC1)N1CCCC1	6	-4%	-6%	-8%	6	40%
O=c1oc2ccccc2cc1-c1ccccc1	/	13%	22%	12%	17	60%
C[C@]12C=CC(=O)C=C1CC[C@@H]1[C@@H]2C(=O)C[C@@]2(C)[C@H]1CC[C@]2(O)C(=O)COC(=O)CCC(=O)O	-8	2%	-9%	-1%	3	3%
O=C(C(=O)N1CCN(c2ccccc2)CC1)c1cccc(Br)c1	-2	/	/	/	-24	/
CCCCC(=O)N(C)c1c(C)nc2ccc(C(=O)N3CCN(C(=O)c4ccco4)CC3)cn12	-13	/	/	/	6	/
C/C(=N\Nc1nc2ccccc2[nH]1)c1ccccn1	/	6%	20µM*	/	/	/
CCS(=O)(=O)NCC(c1ccco1)N1CCN(c2ccc(OC)cc2)CC1 (centres undefined)	/	47%[59 µM]	11%	-25%	/	14%
Cc1ccc(S(=O)(=O)Nc2cccc(-c3ccc(N4CCCCC4)nn3)c2)s1	/	-27%[59 µM]	-23%	-15%	/	11%[57 µM]
C=CCn1c(=O)c2ccccc2n2c(=S)[nH]nc12	-4	7.9µM*	-10%	7.9µM*	-8	-19%
O=c1[nH]n2c(=O)c3c([nH]c2c1N=Nc1cccc(Cl)c1)CCC3	-1	?	35µM*	4µM*	?	?
CCCOc1ccc(Cl)cc1CNc1ccccc1	35	206%	35%	57%	13	52%
CSc1ncccc1C(=O)OCC(=O)NC(C)CCc1ccccc1 (centres undefined)	2	/	/	-5%	1	49%
C[C@H](NC(=O)c1ccccc1Cl)C(=O)NCc1cccs1	/	45µM*	-19%	-14%	5	42%
COc1ccc(C(=O)Nc2ccccc2C(=O)Nc2ccncc2)cc1	6	45µM*	?	-14%	1	24%
COc1ccc(-c2csc(Nc3ccccn3)n2)cc1OC	-4	50µM*	45µM*	?	-1	-25%
O=C(/C=C/c1cccnc1)c1cccc(O)c1	-9	35µM*	-24%	?	10	67%
Cc1cccc(Oc2nc3ccccn3c(=O)c2/C=C(\C#N)c2nc3ccccc3s2)c1C	/	5.6µM*	-1%[57.1 µM]	2%	/	56%
COc1cc(C#Cc2c(-c3cncn3C)n(C)c3ccc(-c4ccc(CN5CCOCC5)cc4)cc23)cc(OC)c1	-23	/	/	8.9µM*	-22	4%
CC(=O)c1cn(-c2ccc([N+](=O)[O-])cc2)c(=O)n(C)c1=O	6	/	/	3%	-11	58%
COc1ccccc1NC(=O)C(=O)NNC(=O)c1ccco1	4	8.9µM*	?	?	0	16%
Cc1ccc(-c2ccc(CCC(=O)O)n2-c2ccc(O)cc2)cc1	1	?	?	?	2	-20%
O=[N+]([O-])c1cc([N+](=O)[O-])c(Oc2ccccc2F)cc1NN1CCCCC1	5	/	?	?	-12	-18%
SMILES	CtBP-E1A blk	G9a inh	BAZ2B block	JMJD2A Tudor inh	Six1-Eya2 inh	HP1b chromo inh
COc1ccc(Br)cc1/C=N/N1CCN(Cc2ccccc2Cl)CC1	-1	11%[0.501 µM]	?	40µM*	-22	-26%
COCc1cnc(C)nc1N	5	-1%	1%	1%	37	12%
Cn1nnnc1SCC1=C(C(=O)O)N2C(=O)C(NC(=O)C3CC3c3ccccc3)C2SC1 (centres undefined)	/	?	71µM*	?	-6	16%
CN(C)CCNC(=O)c1cccc(-c2cccc3nncn23)c1	-10	/	/	/	-15	/
CCC(=O)Nc1ccc(N2CCOCC2)c(S(=O)(=O)Nc2ccc(Cl)cc2)c1	-3	?	3%	79µM*	-3	?
COCCNc1nc(Oc2cncc(Cl)c2)c2sccc2n1	-1	/	/	/	-1	/
N#Cc1ccc(-c2cccc3nccn23)cc1	4	/	/	/	4	/
Cc1ccc(C)c2[nH]c(=O)c(C(c3nnnn3Cc3ccco3)N3CCc4ccccc4C3)cc12 (centres undefined)	-12	32µM*	-32%	-31%	-15	20%
Cc1ccc(-c2noc(C3CCN(S(=O)(=O)c4ccc5c(c4)OCCO5)CC3)n2)o1	-18	16µM*	-6%	-13%	-7	5%
O=[N+]([O-])c1cc(C(F)(F)F)ccc1NCCc1c[nH]c2ccccc12	-23	?	11µM*	22µM*	?	?
Cc1[nH][nH]c(=O)c1C(c1ccc(-c2ccc(Cl)c(C(=O)O)c2)o1)c1c(C)[nH][nH]c1=O	-2	3.2µM*	40µM*	50µM*	?	28%
Cn1nccc1C(=O)N1CCN(c2ncccn2)CC1	0	-2%	0%	-11%	7	3%
Oc1ccc(Br)cc1-c1n[nH]c(=S)n1Cc1ccccc1	-9	6.3µM*	-23%	?	-18	16%
CCc1ccc2nc(N3C(=O)C(O)=C(C(=O)c4ccco4)C3c3cccs3)sc2c1 (centres undefined)	3	?	50µM*	?	?	?
CCSc1nnc(-c2ccc(S(=O)(=O)N3CCOCC3)cc2)n1C	-11	-2%	-13%	?	?	63%
O=S(=O)(c1cccs1)N1CCN(CC(O)COc2cccc(Br)c2)CC1 (centres undefined)	1	?	79µM*	3.2µM*	-2	?
CC(C)(C)c1ccc(C(=O)NC(=S)NNC(=O)COc2ccccc2)cc1	2	25µM*	?	?	3	-18%
CCn1c(SCC(=O)c2ccc(Br)cc2)nnc1C(C)NC(=O)Cc1ccc(OC)cc1 (centres undefined)	-1	7%	5%	-1%	5	1%
O=C(CSc1nc2ccccc2c(=O)[nH]1)N1CCN(S(=O)(=O)c2ccccc2)CC1	3	12%[12.7 µM]	-18%	-17%	-2	6%
COc1ccc(/C=C/C(=O)Nc2ccc(OC)nc2)cc1	0	21%	-8%	-8%	14	43%
O=[N+]([O-])c1ccccc1N=Nc1ccc(O)cc1O	10	/	/	56µM*	-8	?
